# HCV inhibitor: qHTS Assay for Inhibitors of Hepatitis C Virus (HCV); Potency, µM (series often up to 41.8 µM), without a hit: at the top dose activity change, negative = inhibition, usual class: inhibitors; Huh7.5.1 HCVcc-Cre infection, luciferase reporter, 44 h; 340,000 tested, 3.4% active; active means well fitted inhibition curve with a large enough effect; inconclusive means small, poorly fitted or top-dose-only effect, or another doubt; inactive means no such curve, though single readings can be large or run the other way; further: potency means the concentration at half of the fitted maximal effect; on the % scale 0 is the no-effect control and ±100 the full control effect
#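 Cells (1,000/well) were plated 4 h before compound, then infected with HCVcc-Cre virus (~0.5 moi). After 44 h further culture, infection was read as luciferase luminescence following a 15 min substrate incubation at room temperature.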
# Cycloheximide cs: Cycloheximide Counterscreen for Small Molecule Inhibitors of Shiga Toxin. cell reporter, cycloheximide protein synthesis inhibition counterscreen. max response, %. 300,000 tested, 12% active. AID 2314, 2010; in the data active means max response mostly above about 13%, no sharp cut-off; inactive means mostly below about 14%; further: read at 38.3 µM for the half of the compounds with a filed dose; 0% is about no effect
# Lassa entry inh: qHTS for Inhibitors of binding or entry into cells for Lassa Virus; Lassa virus pseudotype entry inhibition, cell reporter; Potency, µM (series often up to 37.9 µM), without a hit: at the highest dose activity change, negative = inhibition, actives largely listed as inhibitors; 300,000 tested, 1.2% active; AID 540256, 2011; calls by dose curve; tested in HEK293 cells; further: potency means the concentration at half of the fitted maximal effect; on the % scale 0 is the no-effect control and ±100 the full control effect; nearly all actives have a fitted effect of over 50% in size
# Shiga toxin inh: A qHTS for Small Molecule Inhibitors of Shiga Toxin | 290,000 tested, 9.2% active | Vero cells, Shiga toxin protein synthesis inhibition reporter | inhibition, % at 38.7 µM; in the data active means inhibition mostly above about 28%, no sharp cut-off; inactive means mostly below about 43%; further: 0% is about no effect
# FMDV antiviral: High Throughput Screening for Foot and Mouth Disease Virus Antivirals; FMDV antiviral cell-based qHTS; Potency, µM (series often up to 57.9 µM), for inactives: at the highest dose activity change, negative = inhibition, actives largely listed as inhibitors; 410,000 tested, 1.2% active; calls by dose curve; tested in HEK293T cells; further: read-out not given here; potency means the concentration at half of the fitted maximal effect; on the % scale 0 is the no-effect control and ±100 the full control effect; nearly all actives have a fitted effect of over 45% in size
# MARV entry inh: qHTS for inhibitors of binding or entry into cells for Marburg Virus. Marburg virus pseudotyped entry inhibition, cell reporter. Potency, µM (series often up to 37.8 µM), for the others: top-dose activity change, negative = inhibition, actives largely listed as inhibitors. 300,000 tested, 1.8% active. AID 540276, 2011; calls by dose curve; tested in HEK293 cells; further: potency means the concentration at half of the fitted maximal effect; on the % scale 0 is the no-effect control and ±100 the full control effect
# * = called active by the depositor; ? = inconclusive; . = no result shown; ! = repeats disagree; [ ] = remark or other dose. A selection: hits, their analogues and other compounds. The true share with any hit is near 13%.
SMILES,HCV inhibitor,Cycloheximide cs,Lassa entry inh,Shiga toxin inh,FMDV antiviral,MARV entry inh
CC(C)c1ccc2c(c1)C1Cc3ccccc3C1N2 (centres undefined),?,56*,?,42*,3%,?
Cc1ccc(OCCOc2ccc(Br)cc2)c([N+](=O)[O-])n1,?,72*,?,154*,-6%,7%
O=C(c1cc(-c2ccc(Cl)c(Cl)c2)on1)N1CCCCC1,-2%,40*,1%,120*,24%,?
O=C(NNS(=O)(=O)c1ccccc1[N+](=O)[O-])c1ccncc1,35%,-3,-6%,9,-5%,9%
COC(=O)CNC(=S)NC(=O)c1ccc(C(C)(C)C)cc1,4%,32*,-6%,78*,28%,-32%
Cc1ccc(C(=O)CSc2nc(-c3ccccc3)ccc2C#N)cc1,-12%,-2,?,18,-9%,2%[46.1 µM]
CCn1cnc2sc(C(=O)Nc3ccc4c(c3)OCO4)c(C)c2c1=O,?,38*,?,94*,39%,15%
Brc1ccc(Oc2ncc(CN3CCOCC3)s2)cc1,-4%,33*,9%,41,1%,?
NC(=O)N/N=C\c1cc(Br)ccc1O,17%,2,18%,-8,0%,2%
CN1C[C@H](C(=O)N[C@@]2(C)O[C@@]3(O)C4CCCN4C(=O)C(Cc4ccccc4)N3C2=O)C[C@H]2c3cccc4[nH]cc(c34)C[C@H]21 (some centres undefined),.,.,.,.,9%,.
Cn1c(-c2ccc3ccccc3n2)[n+](C)c2ccccc21,?,53*,-14%,72*,19%,-17%[46.1 µM]
CCOc1cc(/C=N/Nc2nc(-c3cccc(S(=O)(=O)N4CCCC4)c3)cs2)ccc1O,10µM*,-2,?,9,?,?
COc1nc(C)ccc1-c1noc(-c2cccs2)n1,?,58*,-29%,140*,13%,11µM*
CCN(CC)CCCNc1nc(C)cc(COC)c1C#N,-1%,11,17%,-5,4%,?
CC1CCc2c(sc(/N=C/N(C)C)c2C#N)C1 (centres undefined),?,37*,-14%[46.1 µM],60*,31%,?
Cc1ccc(OCc2ccccc2C)c([N+](=O)[O-])n1,?,41*,?,34,-2%,-1%[46.1 µM]
O=C(NCCc1ccccc1)[C@@H]1CC=C[C@@H]2CCN(Cc3ccccc3)C(=O)[C@@H]21,?,.,.,.,19%,.
N=c1c2c(-c3ccccc3)c(-c3ccccc3)n(Cc3ccco3)c2ncn1CCCN1CCOCC1,7.1µM*,-5,-8%,16,-14%,7.1µM*
Cc1cc(C)nc(N/N=C/C(Cl)=C/c2ccccc2)n1,?,30*,?,50*,40%,?
COc1cccc(NC(=O)c2oc3ccccc3c2NC(C)=O)c1,?,37*,6%,47*,0%,?
COc1ccc(N2CC2c2ccncc2)cc1 (centres undefined),-6%,5,-5%[46.1 µM],13,-5%,-17%[46.1 µM]
CCOC(=O)c1cnc(-c2ccccc2)nc1-c1ccccc1,-12%,22,-7%[46.1 µM],28,-9%,?
O=C1[C@@H]2[C@@H]3C[C@@H]([C@H]4ON=C(c5ccc(OCc6ccccc6)cc5)[C@@H]34)[C@@H]2C(=O)N1c1ccc2c(c1)OCO2,-21%,8,-15%,2,-9%,4.5µM*
COc1cc(SC)ccc1C(=O)OCC(=O)N1CC(=O)Nc2ccccc21,10µM*,.,-3%,.,17%,-1%
O=C(NNC(=S)NCc1ccco1)c1ccccc1Br,24%,-1,.,-4,4%,.
SMILES,HCV inhibitor,Cycloheximide cs,Lassa entry inh,Shiga toxin inh,FMDV antiviral,MARV entry inh
c1ccc(CN2CCCC3(CCNCC3)C2)cc1,.,.,.,.,-1%,.
O=C(Nc1ccc(N2CCN(C(=O)c3ccco3)CC2)cc1)c1ccc(Br)cc1,-3%,-1,.,-2,-7%,.
COc1ccc(CNC(=O)c2ccc3ccccc3n2)cc1,-9%,26*,.,63,41%,.
CCN1CCN(C(=O)C(=O)c2c(C)[nH]c3ccccc23)CC1,-2%,-2,-3%[46.1 µM],-20,-10%,-6%[46.1 µM]
CN(C)[C@@H](CO)c1nnc([C@H](CC(=O)O)NC(=O)C2CCNCC2)o1,18%,1,.,-3,-10%,.
Cc1ccc2c(c1)c1c3n2CCN(C(=O)C2CC2)C3CCC1 (centres undefined),-14%,7,.,28,-1%,.
CCOC(=O)c1cc(-c2ccccc2)n(CC(=O)NCc2ccccc2OC)c1C,.,.,7.1µM*,.,-10%,.
COc1ccc(NC(=O)c2ccc(COCC(F)(F)F)cc2)cc1OC,-28%,-1,0%,2,-19%,?
COC(=O)c1ccc(COc2ccc(C)c(C)c2)o1,3%,27*,.,98*,41%,.
Cc1ccccc1CCN(C(=O)Cn1nnc2ccccc21)C(C(=O)NC(C)(C)C)c1ccsc1 (centres undefined),4%,11,?,-5,34%,-8%
CC(Sc1nnc(-c2ccco2)o1)C(=O)NCCC1=CCCCC1 (centres undefined),0%,-1,?,-4,5%,0%
O=C(NCCn1cccn1)C1CCC(=O)N(CC2CCCCC2)C1 (centres undefined),8%,2,-6%,2,-5%,29%
O=C(Nc1cnc2ccccc2c1)c1ccco1,-3%,33*,?,68*,-21%,?
COCn1c2ccccc2c2nnc(C(=O)O)nc21,.,.,.,.,.,17%[14.2 µM]
O=C(Nc1ccc(S(=O)(=O)NCc2ccccc2)cc1)Nc1ccc2c(c1)OCO2,-17%,28*,43%[14.3 µM],81*,74%,16%
COc1cc(N)c(Cl)cc1C(=O)OCC(=O)N(C)C1CCCCC1,6%,.,.,.,1%,.
O=C(NC(=S)Nc1ccc2nc[nH]c2c1)c1ccccc1,-1%,22*,?,50*,28%,0%[46.1 µM]
COc1ccccc1C1CC(=O)Nc2c1c(=O)n(C)c(=O)n2C (centres undefined),1%,-3,.,4,-3%,.
O=C(NC(NC(=S)Nc1ccccc1Cl)C(Cl)(Cl)Cl)c1cccc(Cl)c1 (centres undefined),?,2,?,-12,0%,?
CCCCCCC1(C)NC(c2ccc3c(c2)OCO3)=CC(c2cc(Br)ccc2O)N1 (centres undefined),.,32,.,41,.,.
O=c1oc(-c2ccccc2)nc2sc3c(c12)CCC3,6%,70*,?,70*,48%,-2%
Cc1cc(N2CCCC2)nc(-c2ccccc2O)n1,3.2µM*,8,6%,5,13%,0%
CCOc1ccc(NC(=O)c2ccc(NC(=O)c3ccccc3Br)cc2)cc1,5µM*,.,6%,.,1%,?
COc1ccc(/C=N/NS(=O)(=O)c2ccccc2)cc1OC,?,-2,.,-5,-15%,.

# Compound activity as filed in PubChem.
